Test results reported in PubChem BioAssay (Tox21).
Records with an inconclusive call do not appear. Where a call stands in place of a potency, no number is given. Calls of active or inactive are those of the source. Calls come from the whole dose curve.

These compounds were tested against Acetylcholinesterase (Homo sapiens) (UniProt P22303) (assay: Acetylcholinesterase (AChE) small molecule antagonists: fluorescence cell-based qHTS assay (AID 1347398; note: nearly all actives have a fitted effect of over 50% in size)). Settings: SH-SY5Y cells; Potency: AChE activity; outcome: AChE activity; series mostly up to 115 µM.
Source text: National Center for Advancing Translational Sciences [NCATS]
Division of Preclinical Innovation [DPI]
U.S. Environmental Protection Agency [EPA]
National Institutes of Environmental Health Sciences [NIEHS]
National Toxicology Program [NTP]
U.S. Food and Drug Administration [FDA]
Acetylcholinesterase (AChE) is the primary cholinesterase in the body that hydrolyzes a key neurotransmitter, acetylcholine. Inhibition of AChE activity can lead to neurotoxicity. Known inhibitors of AChE include organophosphorous pesticides (OP), chemical warfare agents, drugs, and various phytochemicals.
A homogenous cell-based assay using Amplitetrade mark Fluorimetric Acetylcholinesterase Assay Kit *Green Fluorescence* (AAT Bioquest, Sunnyvale, CA) was used to evaluate the chemicals in the Tox21 10K library that inhibit AChE activity. The assay uses Thiolite Green to quantify the thiocholine produced from the hydrolysis of acetylthiocholine by AChE from the SH-SY5Y cells. AChE can hydrolyze acetylthiocholine to create thiocholine. Thiolite Green is fluorescent when reacting with thiocholine. It has spectral properties similar to those of fluorescein. The fluorescence intensity of Thiolite Green is used to measure AChE activity. Its signal can be easily read by a fluorescence microplate reader at Ex/Em = 490/520 nm.
Tox21 Assay Protocol Summary:
For cell-based AChE assay, 2,000 SH-SY5Y cells in 4 uL/well were dispensed into black, clear-bottom 1536-well plates using a Multidrop Combi (Thermo Scientific) dispenser. The assay plates were incubated overnight at 37 C to allow cells to attach to the wells, followed by the transfer of 23 nL compound or DMSO (vehicle control) by a Pintool station (Wako Automation, CA). The plates were incubated for 30 min at 37 C and 5% CO2, followed by the addition of 4 uL of detection cocktail solution (ThioliteGreen, acetylthiocholine) into each well using Flying Reagent Dispenser (Beckman Coulter, CA) and then following 40 min incubation at room temperature. Fluorescent intensity (Ex/Em = 490/520 nm) was measured using an Envision plate reader (PerkinElmer, MA).

Sequence of Acetylcholinesterase (Homo sapiens) (P22303 whole entry, looked up): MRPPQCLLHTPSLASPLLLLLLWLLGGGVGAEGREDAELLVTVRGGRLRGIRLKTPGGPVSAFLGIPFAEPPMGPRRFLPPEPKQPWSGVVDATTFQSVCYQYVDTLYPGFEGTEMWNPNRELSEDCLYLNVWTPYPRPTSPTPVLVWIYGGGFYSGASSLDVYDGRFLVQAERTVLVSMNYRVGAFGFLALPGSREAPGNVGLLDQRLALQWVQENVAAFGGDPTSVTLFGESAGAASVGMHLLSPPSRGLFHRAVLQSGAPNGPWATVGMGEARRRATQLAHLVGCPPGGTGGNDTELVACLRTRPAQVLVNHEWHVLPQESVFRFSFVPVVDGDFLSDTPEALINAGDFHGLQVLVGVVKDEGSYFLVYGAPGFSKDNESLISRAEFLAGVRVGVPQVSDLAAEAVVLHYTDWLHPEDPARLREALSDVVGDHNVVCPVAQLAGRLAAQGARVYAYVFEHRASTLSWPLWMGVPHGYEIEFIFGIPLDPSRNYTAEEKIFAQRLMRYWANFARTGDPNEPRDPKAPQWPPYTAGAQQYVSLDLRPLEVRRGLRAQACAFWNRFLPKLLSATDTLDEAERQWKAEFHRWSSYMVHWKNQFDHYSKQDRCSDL

SMILES | Potency | activity change, negative = inhibition
C=CC(=O)OCCCCCCCCCC | inactive | –
CC(CCC(=O)O)(c1ccc(O)cc1)c1ccc(O)cc1 | inactive | –
O=C1C(N(CO)C(=O)NCO)N(CO)C(=O)N1CO (stereo not given) | inactive | –
O=C1CN(/N=C/c2ccc([N+](=O)[O-])o2)C(=O)N1 | inactive | –
COC(=O)[C@@H]1CC2=CC(=O)CC[C@]2(C)[C@@]23O[C@@H]2C[C@@]2(C)[C@@H](CC[C@@]24CCC(=O)O4)[C@H]13 | inactive | –
COC(=O)Nc1nc2ccc(S(=O)c3ccccc3)cc2[nH]1 (stereo not given) | inactive | –
O=C(O)c1ccccc1Nc1cccc(C(F)(F)F)c1 | inactive | –
C=Cc1ccccc1C=C | inactive | –
CCC(=O)OCc1ccccc1 | inactive | –
O=c1[nH]c2ccccc2c(=O)n1CCCl | inactive | –
CCCCCCCCCCOc1cc2c(=O)c(C(=O)OCC)c[nH]c2cc1OCC | – | -0.416% [at 10.5 µM] (inactive)
O=C1CCCCCCCCCCOCCCCO1 | inactive | –
c1ccc(Nc2ccccc2)cc1 | inactive | –
CCOc1cc(OCC)c(C(=O)CCC(=O)O)cc1OCC | inactive | –
O=C1Nc2ccc([N+](=O)[O-])cc2C1=O | inactive | –
CCC(=O)Oc1ccc(/C(CC)=C(\CC)c2ccc(OC(=O)CC)cc2)cc1 | inactive | –
O=C=NCCCCCCN=C=O | inactive | –
CCc1ccccc1 | inactive | –
NC(=O)c1ccccc1N | inactive | –
C=CCNC(N)=S | inactive | –

SMILES | Potency | activity change, negative = inhibition
CC(C)(CO)CO | inactive | –
NS(=O)(=O)c1cc(-c2nn[nH]n2)c(NCc2cccs2)cc1Cl | inactive | –
CCOC(=O)CC(C(C)=O)C(C)=O | inactive | –
O=Cc1ccccc1S(=O)(=O)O | inactive | –
CC1=CC2C3CC(C=C3C)C2C1 (stereo not given) | inactive | –
CC(C)(C)c1ccc(OC2CCCCC2O)cc1 (stereo not given) | inactive | –
Cc1c[nH]c2ccccc12 | inactive | –
CC[C@H]1OC(=O)[C@H](C)[C@@H](O[C@H]2C[C@@](C)(OC)[C@@H](O)[C@H](C)O2)[C@H](C)[C@@H](O[C@@H]2O[C@H](C)C[C@H](N(C)C)[C@H]2O)[C@](C)(O)C[C@@H](C)/C(=N\OCOCCOC)[C@H](C)[C@@H](O)[C@]1(C)O | inactive | –
C[C@@H](N)C(=O)O | inactive | –
O=C(O)c1cccc(C(=O)O)n1 | inactive | –
CC(=O)c1ccc(S(=O)(=O)NC(=O)NC2CCCCC2)cc1 | inactive | –
CC1=C(Br)C(=O)C(Br)=C/C1=C(/c1ccccc1S(=O)(=O)O)c1cc(Br)c(O)c(Br)c1C | inactive | –
CC(C)C/C=C(\C=O)c1ccccc1 | inactive | –
Cc1oc(-c2ccccc2)nc1CCOc1cccc2c1ccn2CCC(=O)O | inactive | –
Oc1ccc(OCc2ccccc2)cc1 | inactive | –
Oc1ccc2cc(SSc3ccc4cc(O)ccc4c3)ccc2c1 | inactive | –
Cc1cc(C(C)(C)C)c(O)c(C(C)(C)C)c1 | inactive | –
O=C(O)c1ccc(S(=O)(=O)N(Cl)Cl)cc1 | inactive | –
FB(F)F | inactive | –
NC(=O)N[C@@H](CCC(=O)O)C(=O)O | inactive | –
